Holding throughout (experiment): peptide microarray binding signal (635 nm), min-max normalized on array (fraction of array maximum); higher = stronger binding
Conditions in all cases: peptide region: H3 5-17

In assay [1] the target is T1, HaloTag-ATRX ADD domain (163-292).
T1 chain: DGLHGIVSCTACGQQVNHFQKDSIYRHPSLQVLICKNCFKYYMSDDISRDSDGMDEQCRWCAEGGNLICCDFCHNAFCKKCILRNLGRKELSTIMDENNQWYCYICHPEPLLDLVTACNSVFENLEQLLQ
Summed up:
(§1)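 Arrays carried histone 13-mer peptide–cellulose conjugates printed in triplicate on nitrocellulose alongside a Cy3 tracer. After overnight blocking at 4°C, they were incubated for 1 h at 4°C with biotin-labelled HaloTag reader fusions (10 nM to 1 μM) plus streptavidin-Alexa Fluor 647, or with rabbit histone antibodies (1:10,000 to 1:2,000) plus anti-rabbit Alexa 647. Scanning on an Axon GenePix 4000B used 635 nm for signal and 532 nm for misprints. The binding signal reported is each triplicate's mean spot intensity after per-library min-max scaling.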

Assay [2] deals with HaloTag-ING2 PHD (mouse Ing2 200-280). A digest of the protocol: as §1
The target of assay [3] is anti-H3K4me3 antibody ab8580. A digest of the protocol: as §1
Assay [4] concerns the target anti-H3K9me3 antibody ab8898. A digest of the protocol: as §1
[5] abbreviates: peptide modifications: H3R8me1 H3T11ph, binder concentration: 1:2,000 dilution.
Where [6] appears, read: peptide modifications: H3R8me1 H3T11ph, binder concentration: 1:10,000 dilution.
The mark [7] stands for this setting: peptide modifications: H3R8me1 H3K9me1, binder concentration: 1:2,000 dilution.
Where [8] appears, read: peptide modifications: H3R8me1 H3K9me1, binder concentration: 1:10,000 dilution.
[9] abbreviates: peptide modifications: H3R8me2a, binder concentration: 1:2,000 dilution.
[10] abbreviates: peptide modifications: H3R8me2a, binder concentration: 1:10,000 dilution.
Where [11] appears, read: peptide modifications: H3R8me2a H3K9me1, binder concentration: 1:2,000 dilution.
[12] abbreviates: peptide modifications: H3R8me2a H3K9me1, binder concentration: 1:10,000 dilution.
The mark [13] stands for this setting: peptide modifications: H3R8me2a H3T11ph, binder concentration: 1:2,000 dilution.
The mark [14] stands for this setting: peptide modifications: H3R8me2a H3T11ph, binder concentration: 1:10,000 dilution.
Setting [15] is: peptide modifications: H3R8me1 H3S10ph, binder concentration: 1:2,000 dilution.
Setting [16] is: peptide modifications: H3R8me1 H3S10ph, binder concentration: 1:10,000 dilution.
Where [17] appears, read: peptide modifications: H3R8cit H3K9me1, binder concentration: 1:2,000 dilution.
Setting [18] is: peptide modifications: H3R8cit H3K9me1, binder concentration: 1:10,000 dilution.
[19] abbreviates: peptide modifications: H3R8me1 H3K9me2, binder concentration: 1:2,000 dilution.
Setting [20] is: peptide modifications: H3R8me1 H3K9me2, binder concentration: 1:10,000 dilution.
[21] abbreviates: peptide modifications: H3R8me1 H3K9me3, binder concentration: 1:2,000 dilution.
The mark [22] stands for this setting: peptide modifications: H3R8me1 H3K9me3, binder concentration: 1:10,000 dilution.
Where [23] appears, read: peptide modifications: H3R8me1 H3K9ac, binder concentration: 1:2,000 dilution.
Setting [24] is: peptide modifications: H3R8me1 H3K9ac, binder concentration: 1:10,000 dilution.

± gives the standard deviation.

Consider QTARKSTGGKAPR [H3 5-17 Q T A Rme K S Tph G G K A P R], for which the “peptide microarray binding signal” value amounted to 0.00818 ± 0.0006 in assay [1] (peptide modifications: H3R8me1 H3T11ph, binder concentration: 50 nM); 0.017 ± 0.0013 in assay [1] (peptide modifications: H3R8me1 H3T11ph, binder concentration: 500 nM); 0.0191 ± 0.0015 in assay [2] (peptide modifications: H3R8me1 H3T11ph, binder concentration: 10 nM); 0.042 ± 0.0045 in assay [2] (peptide modifications: H3R8me1 H3T11ph, binder concentration: 100 nM); 0.00244 ± 0.00022 in assay [3] (setting [5]); 0.00428 ± 0.00027 in assay [3] (setting [6]). Further, the figures for the “peptide microarray binding signal” value in assay [4] (setting [5]) and in assay [4] (setting [6]) were 0.0103 ± 0.012 and 0.012 ± 0.01, respectively.

In the case of QTARKSTGGKAPR [H3 5-17 Q T A Rme Kme S T G G K A P R], the “peptide microarray binding signal” value was found to be 0.01 ± 0.0016 in assay [1] (peptide modifications: H3R8me1 H3K9me1, binder concentration: 50 nM); 0.0241 ± 0.0051 in assay [1] (peptide modifications: H3R8me1 H3K9me1, binder concentration: 500 nM); 0.0382 ± 0.016 in assay [2] (peptide modifications: H3R8me1 H3K9me1, binder concentration: 10 nM); 0.0483 ± 0.0026 in assay [2] (peptide modifications: H3R8me1 H3K9me1, binder concentration: 100 nM); 0.0217 ± 0.00038 in assay [3] (setting [7]); 0.0201 ± 0.0019 in assay [3] (setting [8]). The figures for the “peptide microarray binding signal” value in assay [4] (setting [7]) and in assay [4] (setting [8]) were 0.034 ± 0.009 and 0.0236 ± 0.0018, respectively.

QTARKSTGGKAPR [H3 5-17 Q T A Rme2a K S T G G K A P R]: the “peptide microarray binding signal” value in assay [1] (peptide modifications: H3R8me2a, binder concentration: 50 nM) amounted to 0.00386 ± 0.00017; in assay [1] (peptide modifications: H3R8me2a, binder concentration: 500 nM), 0.00367 ± 0.00047; in assay [2] (peptide modifications: H3R8me2a, binder concentration: 10 nM) it was 0.00346; in assay [2] (peptide modifications: H3R8me2a, binder concentration: 100 nM) it was 0.0034 ± 0.00021; in assay [3] (setting [9]), 0.0114 ± 0.0019; in assay [3] (setting [10]), 0.00793 ± 0.00067. Moreover, the results for the “peptide microarray binding signal” value in assay [4] (setting [9]) and in assay [4] (setting [10]) were 0.00296 ± 0.00055 and 0.00565 ± 0.0013, respectively.

On to QTARKSTGGKAPR [H3 5-17 Q T A Rme2a Kme S T G G K A P R], for which the “peptide microarray binding signal” value is 0.0102 ± 0.00047 in assay [1] (peptide modifications: H3R8me2a H3K9me1, binder concentration: 50 nM); 0.0208 ± 0.00058 in assay [1] (peptide modifications: H3R8me2a H3K9me1, binder concentration: 500 nM); 0.0329 ± 0.0037 in assay [2] (peptide modifications: H3R8me2a H3K9me1, binder concentration: 10 nM); 0.0496 ± 0.0052 in assay [2] (peptide modifications: H3R8me2a H3K9me1, binder concentration: 100 nM); 0.0224 ± 0.003 in assay [3] (setting [11]); 0.0247 ± 0.0017 in assay [3] (setting [12]). The “peptide microarray binding signal” value was 0.0228 ± 0.0036 in assay [4] (setting [11]) and 0.0159 ± 0.0016 in assay [4] (setting [12]).

For the molecule QTARKSTGGKAPR [H3 5-17 Q T A Rme2a K S Tph G G K A P R], the “peptide microarray binding signal” value in assay [1] (peptide modifications: H3R8me2a H3T11ph, binder concentration: 50 nM) was 0.00567 ± 0.00028; in assay [1] (peptide modifications: H3R8me2a H3T11ph, binder concentration: 500 nM), 0.008 ± 0.00083; in assay [2] (peptide modifications: H3R8me2a H3T11ph, binder concentration: 10 nM), 0.0111 ± 0.00069; in assay [2] (peptide modifications: H3R8me2a H3T11ph, binder concentration: 100 nM), 0.0171 ± 0.0015; in assay [3] (setting [13]), 0.00181 ± 0.00016; in assay [3] (setting [14]), 0.00257 ± 6e-05. Also, the “peptide microarray binding signal” value is 0.0287 ± 0.023 in assay [4] (setting [13]) and 0.00409 ± 0.0015 in assay [4] (setting [14]).

On to QTARKSTGGKAPR [H3 5-17 Q T A Rme K Sph T G G K A P R], for which the “peptide microarray binding signal” value in assay [1] (peptide modifications: H3R8me1 H3S10ph, binder concentration: 50 nM) amounted to 0.0079 ± 0.00028; in assay [1] (peptide modifications: H3R8me1 H3S10ph, binder concentration: 500 nM), 0.0149 ± 0.003; in assay [2] (peptide modifications: H3R8me1 H3S10ph, binder concentration: 10 nM), 0.0175 ± 0.0014; in assay [2] (peptide modifications: H3R8me1 H3S10ph, binder concentration: 100 nM) it was 0.0298 ± 0.002; in assay [3] (setting [15]), 0.00208 ± 0.00022; in assay [3] (setting [16]) it was 0.00217 ± 0.00011. Also, the results for the “peptide microarray binding signal” value in assay [4] (setting [15]) and in assay [4] (setting [16]) were 0.00359 ± 0.00056 and 0.00306, respectively.

On to QTARKSTGGKAPR [H3 5-17 Q T A Rcit Kme S T G G K A P R], for which the “peptide microarray binding signal” value amounted to 0.00686 ± 0.00018 in assay [1] (peptide modifications: H3R8cit H3K9me1, binder concentration: 50 nM); 0.0113 ± 0.00044 in assay [1] (peptide modifications: H3R8cit H3K9me1, binder concentration: 500 nM); 0.0186 ± 0.0018 in assay [2] (peptide modifications: H3R8cit H3K9me1, binder concentration: 10 nM); 0.0317 ± 0.0022 in assay [2] (peptide modifications: H3R8cit H3K9me1, binder concentration: 100 nM); 0.00427 ± 0.00041 in assay [3] (setting [17]); 0.00394 ± 6.2e-05 in assay [3] (setting [18]). In addition, the “peptide microarray binding signal” value is 0.00462 ± 0.00021 in assay [4] (setting [17]) and 0.00311 ± 7e-05 in assay [4] (setting [18]).

Regarding QTARKSTGGKAPR [H3 5-17 Q T A Rme Kme2 S T G G K A P R], the “peptide microarray binding signal” value in assay [1] (peptide modifications: H3R8me1 H3K9me2, binder concentration: 50 nM) came out at 0.00934 ± 0.00073; in assay [1] (peptide modifications: H3R8me1 H3K9me2, binder concentration: 500 nM), 0.0296 ± 0.00077; in assay [2] (peptide modifications: H3R8me1 H3K9me2, binder concentration: 10 nM), 0.0501 ± 0.013; in assay [2] (peptide modifications: H3R8me1 H3K9me2, binder concentration: 100 nM), 0.0426 ± 0.0023; in assay [3] (setting [19]) it was 0.0281 ± 0.0026; in assay [3] (setting [20]) it was 0.0231 ± 0.00029. The “peptide microarray binding signal” value is 0.175 ± 0.029 in assay [4] (setting [19]) and 0.0879 ± 0.0073 in assay [4] (setting [20]).

Take QTARKSTGGKAPR [H3 5-17 Q T A Rme Kme3 S T G G K A P R]: the “peptide microarray binding signal” value in assay [1] (peptide modifications: H3R8me1 H3K9me3, binder concentration: 50 nM) came out at 0.00652 ± 0.00076; in assay [1] (peptide modifications: H3R8me1 H3K9me3, binder concentration: 500 nM) it was 0.0104 ± 0.0013; in assay [2] (peptide modifications: H3R8me1 H3K9me3, binder concentration: 10 nM), 0.0116 ± 0.00032; in assay [2] (peptide modifications: H3R8me1 H3K9me3, binder concentration: 100 nM), 0.0168 ± 0.002; in assay [3] (setting [21]), 0.0438 ± 0.013; in assay [3] (setting [22]), 0.0394 ± 0.0046. The “peptide microarray binding signal” value in assay [4] (setting [21]) was 0.185 ± 0.023; in assay [4] (setting [22]) it was 0.243 ± 0.0063.

Turning to QTARKSTGGKAPR [H3 5-17 Q T A Rme Kac S T G G K A P R], the “peptide microarray binding signal” value in assay [1] (peptide modifications: H3R8me1 H3K9ac, binder concentration: 50 nM) worked out at 0.0137 ± 0.00035; in assay [1] (peptide modifications: H3R8me1 H3K9ac, binder concentration: 500 nM) it was 0.0307 ± 0.0019; in assay [2] (peptide modifications: H3R8me1 H3K9ac, binder concentration: 10 nM), 0.0479 ± 0.004; in assay [2] (peptide modifications: H3R8me1 H3K9ac, binder concentration: 100 nM) it was 0.0783 ± 0.0015; in assay [3] (setting [23]), 0.0231 ± 0.0043; in assay [3] (setting [24]), 0.0272 ± 0.0053. Further, the “peptide microarray binding signal” value in assay [4] (setting [23]) worked out at 0.0277 ± 0.0029; in assay [4] (setting [24]) it was 0.0205 ± 0.00081.
